Results taken from PubChem BioAssay (NCI).
This is part of a sample that, as a whole, favours compounds with a hit. Of some 83,000 tested, about 20% had one in any assay.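 The test compound was applied at a single concentration to cells in 96-well plates for 48 hours, and percent growth was recorded.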 Calls of active or inactive are those of the source. The calls were made as follows: active = growth percent below 10; inactive = the rest.

What was measured:
Experiment in all cases: NCI-60 one-dose screen, 48 h (100 = growth as untreated, 0 = no growth, -100 = all killed)
Details in all cases: 10 µM unless noted
RPMI-8226 leukemia = test system: RPMI-8226 leukemia
OVCAR-8 ovarian = test system: OVCAR-8 ovarian
OVCAR-5 ovarian = test system: OVCAR-5 ovarian
OVCAR-4 ovarian = test system: OVCAR-4 ovarian
IGROV1 ovarian = test system: IGROV1 ovarian
OVCAR-3 ovarian = test system: OVCAR-3 ovarian
HS 578T breast = test system: HS 578T breast
NCI/ADR-RES ovarian = test system: NCI/ADR-RES ovarian
T-47D breast = test system: T-47D breast
BT-549 breast = test system: BT-549 breast
MDA-MB-435 melanoma = test system: MDA-MB-435 melanoma
SW-620 colon = test system: SW-620 colon
MCF7 breast = test system: MCF7 breast
HCT-116 colon = test system: HCT-116 colon
HCC-2998 colon = test system: HCC-2998 colon
KM12 colon = test system: KM12 colon
SK-OV-3 ovarian = test system: SK-OV-3 ovarian

Measured: growth

O=C(C1=Cc2cc3ccccc3n2Cc2cnnn21)c1ccccc1
inactive: RPMI-8226 leukemia 53.1% | OVCAR-8 ovarian 51.8% | OVCAR-5 ovarian 89.2% | OVCAR-4 ovarian 82.7% | IGROV1 ovarian 44.6% | OVCAR-3 ovarian 26.9% | HS 578T breast 69% | NCI/ADR-RES ovarian 27% | T-47D breast 28.8% | BT-549 breast 37.5% | SW-620 colon 28.5% | MCF7 breast 35.2% | HCT-116 colon 26.7% | HCC-2998 colon 71.7% | KM12 colon 33.8%
active: MDA-MB-435 melanoma -7.53%

Nc1cc2c([nH]c[n+]2CC#CCCl)c(SCC#CCCl)n1
active: RPMI-8226 leukemia -2.17% | OVCAR-8 ovarian 0.0129% | OVCAR-5 ovarian -76.9% | SK-OV-3 ovarian -21.7% | IGROV1 ovarian -57% | OVCAR-3 ovarian -21.1% | NCI/ADR-RES ovarian -24.2% | T-47D breast -60.1% | BT-549 breast -91.2% | MDA-MB-435 melanoma -34.2% | SW-620 colon -27.2% | HCT-116 colon -98.6% | HCC-2998 colon -96.9% | KM12 colon -80.2%
inactive: HS 578T breast 47.3%

COc1ccc(-c2cnoc2-c2ccc(OC)cc2O)cc1
active: OVCAR-3 ovarian -11.3% | NCI/ADR-RES ovarian -21% | MDA-MB-435 melanoma -29.4%
inactive: OVCAR-5 ovarian 64.1% | OVCAR-4 ovarian 75.1% | SK-OV-3 ovarian 30% | IGROV1 ovarian 51.6% | T-47D breast 40.3% | BT-549 breast 56.5% | SW-620 colon 11% | MCF7 breast 19.6% | HCT-116 colon 16.5% | HCC-2998 colon 32% | KM12 colon 19.2%

O=C1/C(=C/c2ccc(Cl)cc2)CN(Cc2cn(CCNc3ccnc4cc(Cl)ccc34)nn2)C/C1=C\c1ccc(Cl)cc1
active: OVCAR-8 ovarian -59.5% | OVCAR-5 ovarian -94.9% | OVCAR-4 ovarian -4.44% | IGROV1 ovarian -75.7% | OVCAR-3 ovarian -100% | HS 578T breast -19.8% | NCI/ADR-RES ovarian -26.6% | T-47D breast -32.6% | BT-549 breast -96.4% | MDA-MB-435 melanoma -98.6% | SW-620 colon -92.5% | MCF7 breast -100% | HCT-116 colon -85.5% | HCC-2998 colon -95.1% | KM12 colon -93.9%

O=C1Nc2ccc(Cl)cc2C12Nc1cc(Cl)ccc1S2 (stereo unspecified)
inactive: RPMI-8226 leukemia 44.3% | OVCAR-8 ovarian 99.2% | OVCAR-5 ovarian 113% | SK-OV-3 ovarian 108% | OVCAR-3 ovarian 72% | HS 578T breast 144% | NCI/ADR-RES ovarian 82.5% | T-47D breast 33.8% | BT-549 breast 80% | MDA-MB-435 melanoma 91.4% | SW-620 colon 98.9% | MCF7 breast 43.4% | HCT-116 colon 61.2% | HCC-2998 colon 78.9% | KM12 colon 70.7%

N#Cc1ccc(N2Cc3ccccc3OC3=C2C(=O)c2c(O)ccc(O)c2C3=O)cc1
active: RPMI-8226 leukemia 5.99% | OVCAR-8 ovarian 3.86% | OVCAR-5 ovarian -1.88% | OVCAR-4 ovarian -43.4% | OVCAR-3 ovarian -93.2% | T-47D breast -46% | BT-549 breast -17.9% | MDA-MB-435 melanoma -43.9% | SW-620 colon -67.5% | HCT-116 colon -44.3% | KM12 colon 8.89%
inactive: SK-OV-3 ovarian 63.8% | NCI/ADR-RES ovarian 19.7% | HCC-2998 colon 30.7%

CC1=NC2=CC=CC3=NC(C(Cl)(Cl)Cl)=NC(=N1)N23
inactive: RPMI-8226 leukemia 50.3% | OVCAR-8 ovarian 84.9% | OVCAR-5 ovarian 112% | OVCAR-4 ovarian 73% | SK-OV-3 ovarian 87.3% | OVCAR-3 ovarian 34.8% | HS 578T breast 62.6% | NCI/ADR-RES ovarian 81.6% | T-47D breast 61.4% | BT-549 breast 45.9% | MDA-MB-435 melanoma 77.9% | SW-620 colon 78.4% | MCF7 breast 62.7% | HCT-116 colon 68.3% | HCC-2998 colon 57.5% | KM12 colon 85.5%

Cc1ccc(CSC(=N)N)cc1C
inactive: RPMI-8226 leukemia 78.7% | OVCAR-5 ovarian 114% | OVCAR-4 ovarian 101% | SK-OV-3 ovarian 111% | IGROV1 ovarian 106% | OVCAR-3 ovarian 116% | HS 578T breast 103% | NCI/ADR-RES ovarian 98.8% | T-47D breast 108% | BT-549 breast 98.1% | MDA-MB-435 melanoma 112% | SW-620 colon 102% | MCF7 breast 101% | HCT-116 colon 105% | HCC-2998 colon 100% | KM12 colon 107%

CCCCN(CCCC)c1ccc(C(=N)c2ccc(N(CCCC)CCCC)cc2)cc1
active: RPMI-8226 leukemia -74.3% | OVCAR-5 ovarian -82.4% | OVCAR-4 ovarian -79.3% | SK-OV-3 ovarian -22.6% | IGROV1 ovarian -53.5% | OVCAR-3 ovarian -99.2% | HS 578T breast -45% | NCI/ADR-RES ovarian -87.5% | T-47D breast -31.3% | BT-549 breast -7.68% | MDA-MB-435 melanoma -72.4% | SW-620 colon -84% | MCF7 breast -85.5% | HCT-116 colon -99.9% | HCC-2998 colon -96.7% | KM12 colon -95.1%

O=C(Nc1cccc(-n2cc(-c3ccncc3)c(-c3ccc(Cl)c(O)c3)n2)c1)Nc1ccc(Cl)c(C(F)(F)F)c1
active: RPMI-8226 leukemia -10.5% | OVCAR-8 ovarian -41.8% | OVCAR-4 ovarian -3.42% | HS 578T breast -7.39% | NCI/ADR-RES ovarian -16.9% | T-47D breast -7.12% | BT-549 breast 1.33% | MDA-MB-435 melanoma -31.3% | SW-620 colon -19.7% | HCT-116 colon -51% | KM12 colon -27.3%
inactive: OVCAR-5 ovarian 23.3% | IGROV1 ovarian 10.4%

O=c1cc/c(=N\Nc2ccccc2)c(=O)/c1=N/Nc1ccccc1
inactive: RPMI-8226 leukemia 18.9% | OVCAR-8 ovarian 109% | OVCAR-5 ovarian 107% | OVCAR-4 ovarian 107% | SK-OV-3 ovarian 109% | IGROV1 ovarian 60.1% | NCI/ADR-RES ovarian 95.2% | T-47D breast 92.8% | BT-549 breast 102% | MDA-MB-435 melanoma 126% | SW-620 colon 98.6% | MCF7 breast 78.4% | HCT-116 colon 90.1% | HCC-2998 colon 99% | KM12 colon 94.1%

COc1ccc(Nc2[nH]n3c(=O)cc(-c4ccccc4)nc3c2C(=O)Nc2ccc(C)cc2)c(OC)c1
inactive: RPMI-8226 leukemia 108% | OVCAR-5 ovarian 92% | OVCAR-4 ovarian 89.6% | SK-OV-3 ovarian 91.2% | IGROV1 ovarian 102% | OVCAR-3 ovarian 98.7% | HS 578T breast 78.1% | NCI/ADR-RES ovarian 108% | T-47D breast 83.8% | BT-549 breast 92.9% | MDA-MB-435 melanoma 96.8% | SW-620 colon 99.5% | MCF7 breast 99.6% | HCT-116 colon 84.2% | HCC-2998 colon 111% | KM12 colon 106%

C=C(C)[C@@H]1C[C@@H]2Cc3cc(F)ccc3N1O2
inactive: OVCAR-5 ovarian 93.8% | OVCAR-4 ovarian 101% | SK-OV-3 ovarian 104% | IGROV1 ovarian 108% | OVCAR-3 ovarian 112% | HS 578T breast 99% | NCI/ADR-RES ovarian 99.6% | T-47D breast 107% | BT-549 breast 106% | MDA-MB-435 melanoma 104% | SW-620 colon 98.6% | MCF7 breast 95.6% | HCT-116 colon 98.2% | HCC-2998 colon 93.9% | KM12 colon 103%
